TDP-43 rescue – inhibitors of TDP-43 toxicity in yeast; yeast TDP-43 toxicity rescue, BacTiter-Glo growth, 24 h; Potency, µM (series often up to 46.1 µM), usual class: activators; 0.45% of 45,000 active; active means well fitted activation curve with a large enough effect; further: 0% is about no effect; nearly all actives have a fitted effect of over 55% in size
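TDP-43-expressing yeast, pregrown in raffinose, seeded at OD600 0.02 in galactose medium with compound for 24 hr at 30 deg C. Growth read by BacTiter-Glo luminescence, so rescue of toxicity appears as activation.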
* marks the source's active call; other numbers are inactive results. Only a selection was taken, and hits are over-represented in it overall. Potency means the concentration at half of the fitted maximal effect.

How did CC(=O)OC[C@@H]1CN(Cc2ccccc2)C[C@H](n2cnc3c(NCc4ccc(F)cc4)ncnc32)O1 do in these assays?
TDP-43 rescue: inactive

What do the screens show for `Cc1cc([N+](=O)[O-])ccc1NCc1ccccc1[N+](=O)[O-]`?
TDP-43 rescue: inactive

Results for NC(=O)C1CCCN(C(=O)CNC(=O)C23CC4CC(CC(C4)C2)C3)C1 (stereo not given) ?
TDP-43 rescue: inactive

What do the screens show for `O=[N+]([O-])c1ccc(-c2nc(-c3cccs3)c(-c3cccs3)[nH]2)cc1`?
TDP-43 rescue: 3.2µM*

How did COCCNC(=O)COc1cccc2c1OC(C)(C)C2 do in these assays?
TDP-43 rescue: inactive

How did O=C(O)c1nn(CCOc2ccc(Cl)cc2Cl)c(=O)c2ccccc12 do in these assays?
TDP-43 rescue: inactive

Results for CC(=O)Nc1ccc(C(=O)N2CCCCC2c2cc(C(=O)NCc3cccnc3)no2)cc1 (stereo not given) ?
TDP-43 rescue: inactive

How did O=C(NC1CCCCC1)c1cc(-c2cccs2)on1 do in these assays?
TDP-43 rescue: inactive

How did CC(=O)Nc1ccc(CN(C)c2c(C)nc3ccc(C(=O)NCCc4ccccn4)cn23)cc1 do in these assays?
TDP-43 rescue: inactive

What do the screens show for `CCCSc1ncc(Cl)c(C(=O)Nc2sc3c(c2C(=O)NCC)CCCC3)n1`?
TDP-43 rescue: inactive

What do the screens show for `COc1cccc(CNC(=O)Cn2nc([N+](=O)[O-])c(Br)c2C)c1`?
TDP-43 rescue: inactive

How did NC(=S)N/N=C/c1ccc(C23CC4CC(CC(C4)C2)C3)cc1 do in these assays?
TDP-43 rescue: 7.9µM*

How did CCOc1ccc(NC(=O)C2=C(C)C(=O)OC23CCC(C)CC3)cc1 (stereo not given) do in these assays?
TDP-43 rescue: 13µM*

What do the screens show for `Cc1ccc([N+](=O)[O-])cc1NC(=S)NC(=O)c1cccnc1`?
TDP-43 rescue: inactive

What do the screens show for `Oc1c(Cl)cc(Cl)cc1/C=C/c1ccc2cccc(O)c2n1`?
TDP-43 rescue: inactive

Results for COc1ccc(-c2nc(C)sc2CC(=O)O)cc1OC ?
TDP-43 rescue: inactive

Results for Cc1cc(NC(=O)c2ccc(COc3ccccc3Cl)o2)no1 ?
TDP-43 rescue: inactive

What do the screens show for `Cc1cc2c(=O)n(C)c(SCC(=O)Nc3ccc(F)cc3)nc2s1`?
TDP-43 rescue: inactive

Results for COc1ccccc1OCCn1c(COc2cc(C)ccc2C)nc2ccccc21 ?
TDP-43 rescue: inactive

Results for COc1ccc(N2CCOCC2)c(NC(=O)c2ccc(Br)o2)c1 ?
TDP-43 rescue: 16µM*

What do the screens show for `C=CCN=c1scc(-c2ccc(F)cc2)n1/N=C/c1ccccn1`?
TDP-43 rescue: 11µM*

What do the screens show for `Cc1nc(C(F)(F)F)ccc1C(=O)N1CCCC1(C)C(=O)NCC(C)C` (stereo not given)?
TDP-43 rescue: inactive

Results for NC(=S)N/N=C/c1cccc(/C=N/NC(N)=S)c1 ?
TDP-43 rescue: inactive

How did COc1ccc(-c2nc(CNS(=O)(=O)c3ccccc3)cs2)cc1 do in these assays?
TDP-43 rescue: inactive

How did CN(c1ccccc1)S(=O)(=O)c1cccc(NC(=O)c2ccc(=O)[nH]n2)c1 do in these assays?
TDP-43 rescue: inactive

How did COc1ccc(-c2[nH]ncc2C(=O)NCc2cccc(Cl)c2)cc1 do in these assays?
TDP-43 rescue: inactive

Results for CN(C)c1cc2c(cc1NS(=O)(=O)c1ccccc1)n(C)c(=O)n2C ?
TDP-43 rescue: inactive

How did Cc1cc(NCc2ccccn2)n2ncc(-c3ccccc3)c2n1 do in these assays?
TDP-43 rescue: 8.9µM*

What do the screens show for `Cc1cc(/C=N/NC(N)=S)c(O)c(/C=N/NC(N)=S)c1`?
TDP-43 rescue: inactive

Results for O=C(CSc1ncn[nH]1)NCCc1ccc(Cl)cc1Cl ?
TDP-43 rescue: inactive

Results for O/N=C/c1ccccc1Oc1ccc(Cl)cc1 ?
TDP-43 rescue: 18µM*

What do the screens show for `COc1ccc(-c2csc(C(C)(O)c3cccc(F)c3)n2)cc1` (stereo not given)?
TDP-43 rescue: 14µM*

Results for O=C(CN1CCN(Cc2ccccc2)CC1)NCc1ccccc1Cl ?
TDP-43 rescue: inactive

How did CN(C)C(CNC(=O)c1cc(-c2ccco2)nc2ccccc12)c1ccccc1 (stereo not given) do in these assays?
TDP-43 rescue: inactive

How did CC(C)(C)c1ccc2c(c1)N(CC(=O)N1CCOCC1)C(=O)CO2 do in these assays?
TDP-43 rescue: inactive

What do the screens show for `Cc1cc(F)ccc1NCc1ccccc1[N+](=O)[O-]`?
TDP-43 rescue: inactive

What do the screens show for `Cc1ccc2c(c1)/C(=C/c1ccccc1)C(=O)N2`?
TDP-43 rescue: 22µM*

What do the screens show for `O=C(NCc1ccccc1)C1CCN(C(=O)c2cnn(-c3ccccc3)c2-n2cccc2)CC1`?
TDP-43 rescue: inactive

Results for COc1ccc(C)cc1NC(=O)c1sc2nc(C)nc(N3CCOCC3)c2c1C ?
TDP-43 rescue: inactive

What do the screens show for `COc1ccc(NC(=O)c2c(F)cccc2Cl)cc1S(=O)(=O)N1CCOCC1`?
TDP-43 rescue: inactive

Screening results from PubChem BioAssay.
